High-throughput results as filed in PubChem.
Rows were chosen to be rich in hits. Some 7.4% of all compounds tested hit in one or more screens of this group.
Luc counter: Kinase-Glo luciferase inhibition (counter-screen). AID 1379. Potency, µM (top dose mostly 38.3 µM), usual class: inhibitors. Kinase-Glo luciferase, ATP luminescence, 8 min. Q27757. 200,000 compounds, 0.28% hits; note: nearly all actives have a fitted effect of over 60% in size
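Inhibition of Kinase-Glo luciferase light generation was assessed at 10 uM ATP in pH 7.2 imidazole buffer, with luminescence measured after eight minutes at ambient temperature.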
NPC1 promoter act: activators of NPC1 promoter; 320,000 compounds, 2.4% hits; Potency, µM (titrated, usually from 9.22 µM), hits mostly activators; Huh7 NPC1 promoter luciferase reporter, 24 h; note: nearly all actives have a fitted effect of over 60% in size
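Huh7 cells stably carrying NPC1 promoter–luciferase, plated in Opti-MEM with 10% FBS for 2 h, were exposed to compound in DMSO for 24 h at 37 °C; luciferase reagent was added for 10 min and luminescence read.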
Rab9 promoter act: activates the Rab9 promoter | Huh7 Rab9 promoter-luciferase reporter, luminescence, 24 h | Potency, µM (series often up to 9.22 µM), most hits filed as activators | 320,000 compounds, 2.8% hits | AID 485297; note: nearly all actives have a fitted effect of over 60% in size
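Steps: seed 1500 Huh7 Rab9-luc cells per well, rest 2 h at 37 °C; add compound in DMSO; incubate 24 h; add luciferase reagent, 10 min ambient; read luminescence.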
SMN2 splice up: enhancers of SMN2 splice variant expression; HEK293 SMN2-luciferase splicing reporter, luminescence, 30-36 h; Potency, µM (top dose mostly 46.1 µM), usual class: activators; 210,000 compounds, 2.8% hits; AID 1458; note: nearly all actives have a fitted effect of over 55% in size
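HEK293 cells carry an SMN2 minigene-luciferase reporter in which exon 7 inclusion puts luciferase in frame. Cells were seeded at 2000 cells/well, attached for 10-12 hours, then exposed to compounds for 30-36 hours at 37C before ONE-Glo luminescence.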
FLuc counter: inhibits or activates purified firefly luciferase, miR-21 counter-screen. 360,000 compounds, 6.9% hits. Potency, µM (doses to about 57.5 µM), most hits filed as inhibitors. purified FLuc, Km substrates, luminescence inhibition; note: nearly all actives have a fitted effect of over 55% in size
Target sequence (P08659 whole entry, looked up): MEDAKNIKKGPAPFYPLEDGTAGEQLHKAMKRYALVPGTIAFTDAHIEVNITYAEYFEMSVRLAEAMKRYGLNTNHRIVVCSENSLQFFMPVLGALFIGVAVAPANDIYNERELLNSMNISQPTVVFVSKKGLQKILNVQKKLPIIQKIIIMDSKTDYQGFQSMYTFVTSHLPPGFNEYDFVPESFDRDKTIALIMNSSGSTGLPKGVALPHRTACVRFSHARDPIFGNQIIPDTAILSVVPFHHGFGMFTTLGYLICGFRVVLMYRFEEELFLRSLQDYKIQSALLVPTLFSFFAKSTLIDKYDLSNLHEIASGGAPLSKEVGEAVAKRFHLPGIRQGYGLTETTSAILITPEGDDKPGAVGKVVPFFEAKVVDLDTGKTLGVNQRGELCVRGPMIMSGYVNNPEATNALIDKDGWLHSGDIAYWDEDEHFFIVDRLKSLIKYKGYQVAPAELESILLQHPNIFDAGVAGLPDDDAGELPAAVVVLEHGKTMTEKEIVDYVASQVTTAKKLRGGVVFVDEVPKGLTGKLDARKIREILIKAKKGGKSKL
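Biochemical qHTS of compounds, final roughly 60 µM downward over six points, against 10 nM purified firefly luciferase using Km concentrations of substrates (10 uM D-luciferin, 10 uM ATP) in Tris acetate pH 7.5 buffer; luminescence output.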
ELG1 genotox: genotoxicity induction in ELG1-luciferase HEK293T cells. AID 504466. HEK293T ELG1-luciferase reporter, luminescence, 16 h. Potency, µM (doses to about 46 µM), actives largely listed as activators. 330,000 compounds, 1.3% hits; note: nearly all actives have a fitted effect of over 60% in size
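Cells (2,000/well) expressing the ELG1-luciferase fusion are dosed by pin tool and kept 16 hr at 37 °C, 5% CO2. Signal comes from ONE-Glo luciferase reagent after 30 min at room temperature.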
Hits are given with their value; . = inactive; ? = inconclusive; / = no result given; [ ] = another dose, or the depositor's remark. Calls come from the whole dose curve; as a rule, active = well fitted curve in the direction sought with a large enough effect; inconclusive = small, poorly fitted or top-dose-only effect, or another doubt; inactive = no such curve, though single readings can be large; an effect the other way counts as inactive or inconclusive.

SMILES | Luc counter | NPC1 promoter act | Rab9 promoter act | SMN2 splice up | FLuc counter | ELG1 genotox
O=C(O)Cc1sc(Nc2ccc(Cl)cc2)nc1-c1cccs1 | . | ? | 3.5µM | 14µM | 13µM | ?
Cn1cc(C(=O)N/N=C/c2ccc(Br)c([N+](=O)[O-])c2)c2ccccc21 | / | . | . | / | . | ?
CC(=O)N1N=C(c2ccc(C)cc2)CC1c1ccc2c(c1)OCO2 (stereo not drawn) | / | 2.82µM | ? | / | 15.1µM | ?
COc1cccc(-c2nc(CS(=O)(=O)CC(=O)NCCN3CCOCC3)c(C)o2)c1 | / | . | . | / | . | .
Cc1cccc(/C=C(\C(=O)C(=O)O)c2ccc3ccccc3n2)c1 | . | 2.24µM | 2.24µM | 22.4µM | ? | 14.6µM
CN(CC(=O)Nc1ccccc1Cl)C(=O)Cn1cnc2ccccc2c1=O | / | . | . | / | . | .
O=C(O)c1cc(-c2ccc(/C=N/N3C(=O)C4C5C=CC(CC5)C4C3=O)o2)ccc1Cl (stereo not drawn) | . | . | . | / | 19µM | .
COc1ccc(C(=O)O/N=C(\N)Cc2cccs2)cc1OC | / | . | . | / | . | .
CNc1ncnc2c1ncn2[C@H]1C[C@H](OP(=O)(O)O)[C@@H](COP(=O)(O)O)O1 | . | . | . | . | / | /
COc1ccc(NC(=O)COC(=O)C2CCN(S(=O)(=O)c3cccs3)CC2)cc1OC | / | / | / | / | / | .
CCc1ccc(Nc2nnc(SCC(=O)Nc3ccc(C(=O)O)cc3)s2)cc1 | / | . | . | / | 0.536µM | .
Cn1c2ccccc2c2c(C(=O)NCC3CCCO3)cn(C3CCCC3)c(=O)c21 (stereo not drawn) | . | . | . | . | 17µM | .
CC1CN(C(=O)CCS(=O)(=O)c2ccccc2)CC(C)O1 (stereo not drawn) | / | . | . | / | . | .
O=C(CN1C(=O)NC2(CCCC2)C1=O)Nc1nc2ccccc2s1 | / | . | . | / | ? | .
Cc1ccc(NCc2ccc(C)s2)cc1 | / | . | . | / | 21.3µM | .
CN(C)S(=O)(=O)N(CC(=O)NCCSCc1c(F)cccc1Cl)c1ccccc1 | / | / | / | . | . | /
CC(C)c1ccc(/C=N/NC(=O)c2ccccn2)cc1 | / | 0.141µM | 0.316µM | / | 0.379µM | ?
Cc1ccc(N=Nc2c(O)n(CN3CCOCC3)c3ccccc23)cc1 | . | 1.4µM | 0.4µM | 22µM | 2.7µM | 3.7µM
COc1ccc(CCNC(=O)Cc2cc(OC)c(OC)cc2[N+](=O)[O-])cc1OC | . | . | . | . | . | .
CCCOc1cccc(C2c3c(oc4ccc(F)cc4c3=O)C(=O)N2CCc2ccc(OC)cc2)c1 (stereo not drawn) | / | / | / | . | . | /
O=C(Nn1nnnc1Nc1ccccc1)C12CC3CC(CC(C3)C1)C2 | . | . | . | 22µM | . | .
Cc1ccc(C(=O)Nc2cccc(C(=O)N3CCN(C)CC3)c2)cc1 | . | 3.2µM | 4.5µM | 11µM | 9.5µM | ?
CCCCNC(=O)c1ccccc1NC(=O)c1ccc2c(c1)OCO2 | . | . | . | . | 19µM | .
Cc1ccc(NC(=O)CNC(=O)c2cccc(Cl)c2)nc1 | / | . | . | / | ? | ?
Cc1cccc(OCc2nc(-c3nonc3N)no2)c1C | . | 3.2µM | ? | 10µM | ? | 10µM
SMILES | Luc counter | NPC1 promoter act | Rab9 promoter act | SMN2 splice up | FLuc counter | ELG1 genotox
COc1cc(NS(=O)(=O)c2ccc(NC(=S)NC(=O)c3ccc(F)c(F)c3)cc2)nc(OC)n1 | / | . | . | / | . | .
C/C(=N\Nc1ccc(C(=O)O)cc1)c1ccc(S(=O)(=O)NCc2ccco2)cc1 | / | . | ? | / | 17µM | .
CCOc1ccc(C(=O)Nc2cc(C)on2)cc1 | . | 1.12µM | 1.41µM | 8.91µM | 3.38µM | ?
CC(C(=O)Nc1ccc(C#N)cc1)N1CCN(C(=O)C2CC2)CC1 (stereo not drawn) | / | . | . | / | . | .
O=C(OC1CCOC1=O)c1cc(-c2cccc(Br)c2)nc2ccccc12 (stereo not drawn) | . | . | . | . | ? | .
O=C(NNC(=O)C1CC(c2cccs2)=NO1)NC1CCCCC1 (stereo not drawn) | . | . | .[1.84 µM] | . | . | .
CCc1ccc(Nc2nnc(SCC(=O)N(C)C3CCS(=O)(=O)C3)s2)cc1 (stereo not drawn) | / | 3.5µM | ? | / | 0.43µM | ?
CCCCC(=O)Nc1ccc(OCc2cc(=O)n3ccc(C)cc3n2)cc1 | / | / | / | / | . | /
CCOc1ccc(/C=C/C(=O)c2ccccc2)cc1OC | . | ? | ? | . | 4.3µM | ?
COc1ccc2oc(C(=O)C3CC3)c(N)c2c1 | . | ? | ? | ? | 13µM | ?
COc1cc2c(cc1NC(=O)CCC(=O)O)oc1ccccc12 | / | . | . | / | ? | .
O=C(c1ccc(Br)cc1)c1cc2ccc(O)cc2oc1=O | / | . | . | / | ? | .
CC(C(=O)N1CCCCC1)n1sc2ccccc2c1=O (stereo not drawn) | . | ? | ? | ? | 23.9µM | ?
Cc1cccc(C(=O)Nc2ccc(OCc3cc(=O)n4ccsc4n3)cc2)c1 | / | / | / | . | . | /
COc1ccc(-n2ncc3c(N4CCC(C)CC4)ncnc32)cc1 | / | 0.11µM | 0.1µM | / | 0.54µM | 0.26µM
O=C1N/C(=N\N=C\c2cccs2)SC1Cc1cccc(Cl)c1 (stereo not drawn) | . | . | . | . | . | .
O=C(O)c1ccc(N=NNc2cccc([N+](=O)[O-])c2)cc1 | . | 0.89µM | 0.63µM | 11µM | 2.4µM | ?
Cc1ccccc1Nc1c(-c2ccc(N3CCOCC3)cc2)nc2ccccn12 | / | / | / | 11µM | 0.24µM | /
CC(=O)c1c(C)[nH]c(C(=O)Nc2ccc(S(=O)(=O)N(C)C)cc2)c1C | / | . | . | / | . | .
COC(=O)c1ccccc1S(=O)(=O)N1CCC(C(=O)Nc2ccc(N3CCOCC3)cc2)CC1 | / | / | / | / | / | .
Cc1ccnc(Nc2nc(-c3ccc(O)cc3O)cs2)c1 | / | ? | ? | / | 17µM | .
CCOC(=O)C1CCN(S(=O)(=O)c2cccc(-c3cn4cc(C)ccc4n3)c2)CC1 | . | . | . | . | 8.5µM | .
NC(=O)c1cc(-c2ccccc2)nc2ccc(Br)cc12 | / | . | . | / | . | .
COc1ccc(OC)c(NC(=S)NC(=O)c2ccc(Br)o2)c1 | / | . | . | / | . | .
COc1cc(/C=N/N(c2ccccc2)c2ccccc2)ccc1O | / | . | . | / | 19µM | .
SMILES | Luc counter | NPC1 promoter act | Rab9 promoter act | SMN2 splice up | FLuc counter | ELG1 genotox
Cc1ccnn1-c1ccc(C(=O)OCC(=O)Nc2ccc(F)cc2)cc1 | / | . | . | / | . | .
Cc1cc(C)nc(NC(=O)c2cc(-c3ccc4c(c3)OCO4)nc3ccccc23)c1 | / | . | . | / | ? | .
Cn1c(SCC(=O)c2ccccc2)nnc1-c1cnccn1 | . | ? | 3.2µM | . | ? | ?
CCC(=O)Nc1ccccc1-c1nc2ccccc2n(CC(=O)c2ccc(C)cc2)c1=O | / | / | / | / | . | /
Cc1ccc(/C=N/NC(=O)c2ccc(-n3cnnn3)cc2)cc1 | / | . | . | / | . | .
CCC(=O)c1ccc(OCc2ccc(C(=O)OC)cc2)c(OC)c1 | . | . | . | ? | . | .
O=C(CSc1nc2ccccc2[nH]1)Nc1nc(-c2ccc(Br)cc2)cs1 | . | . | . | . | . | .
CCOc1cccc(/C=N/NC(=S)Nc2ccccc2[N+](=O)[O-])c1O | . | . | . | . | ? | 0.366µM
CCOC(=O)C1CCN(C(=O)c2ccc3c(c2)NC(=O)/C(=C/c2ccccc2)S3)CC1 | / | . | . | / | . | .
CCCCN(CC)CCNC(=O)Cn1c(=O)c2cccn2c2cccnc21 | / | / | / | / | . | /
